# MITF primary = inhibitors of human MITF. 650,000 compounds, 0.91% hits. inhibition, % at 2.6 µM. AlphaScreen MITF homodimerization, bead proximity signal. O75030; in the data active = inhibition above about 50%;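 note: 0% = vehicle wells with protein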
# FBW7 act = activators of human E3 ligase FBW7; AlphaScreen FBW7–phospho-cyclin E peptide binding, activator screen; normalized activity (activation), % at 26.1 µM; 650,000 compounds, 0.13% hits; AID 1259310; in the data active = normalized activity above about 1.9%;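 note: purified mutant Fbw7 with reduced substrate affinity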
# Target sequence (Q969H0 whole entry, looked up): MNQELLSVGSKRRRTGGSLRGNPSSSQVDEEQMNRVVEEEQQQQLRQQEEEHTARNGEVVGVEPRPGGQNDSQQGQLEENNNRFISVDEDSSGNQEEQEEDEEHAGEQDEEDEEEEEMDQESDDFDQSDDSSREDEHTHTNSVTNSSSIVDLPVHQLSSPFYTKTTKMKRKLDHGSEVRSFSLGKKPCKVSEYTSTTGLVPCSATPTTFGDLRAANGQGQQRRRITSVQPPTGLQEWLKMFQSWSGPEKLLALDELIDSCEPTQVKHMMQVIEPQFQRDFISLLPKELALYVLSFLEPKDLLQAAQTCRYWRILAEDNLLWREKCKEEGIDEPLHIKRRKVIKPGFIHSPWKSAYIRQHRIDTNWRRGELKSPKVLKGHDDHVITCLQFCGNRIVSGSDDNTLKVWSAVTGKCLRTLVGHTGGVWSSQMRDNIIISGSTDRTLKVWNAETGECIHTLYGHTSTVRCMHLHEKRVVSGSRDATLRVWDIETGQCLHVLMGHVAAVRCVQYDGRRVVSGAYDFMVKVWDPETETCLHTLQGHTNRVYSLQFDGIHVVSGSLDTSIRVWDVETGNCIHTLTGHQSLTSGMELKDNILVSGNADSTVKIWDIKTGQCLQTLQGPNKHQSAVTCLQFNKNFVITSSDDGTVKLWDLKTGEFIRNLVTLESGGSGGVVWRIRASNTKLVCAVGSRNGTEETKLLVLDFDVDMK
# TEAD-YAP inh = TEAD-YAP interaction inhibition; HEK-TIYL cells, TEAD-Gal4/YAP UAS-luciferase luminescence; inhibition, % at 9.12 µM; 640,000 compounds, 1.4% hits; in the data active = inhibition above about 32%;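 note: 0% = median of test compound wells and 100% = reference inhibitor wells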
# GPR151 activ = human GPR151 activation; activation, % at 11.2 µM; PathHunter beta-arrestin GPR151 cells, luminescence; Q8TDV0; 650,000 compounds, 1% hits; in the data active = activation above about 4.9%;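 note: 0% = median of compound wells and 100% = cells with positive control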
# MITF inh conf = human MITF inhibition, confirmation; shares compounds with MITF primary; AlphaScreen MITF homodimerization, biotin/His-MITF beads; 4,700 compounds, 16% hits; inhibition, % at 2.6 µM;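 active = inhibition above a cutoff derived from the DMSO control wells, cut at about 28% in these data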;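 note: 0% = MITF dimer wells with DMSO only; inhibitors lower the bead chemiluminescence by keeping MITF from dimerizing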
# AlphaScreen DR = AlphaScreen optical interference, dose response counter-screen. shares compounds with MITF primary. AlphaScreen optical interference counterscreen, cell-free. AID 1259373. IC50, µM. 480 compounds, 6% hits; call rule not given here
# AS interf ctr = AlphaScreen optical interference, counter-screen; shares compounds with MITF primary; inhibition, % at 2.6 µM; LysRS AlphaScreen counterscreen, signal interference, triplicate; 4,700 compounds, 7.6% hits;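 active = inhibition above a cutoff derived from the DMSO control wells, cut at about 30% in these data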
# * marks the source's active call; other numbers are inactive results; · = no result shown. Sampled rows, rich in hits. Any-hit rate of the full collection: about 3.5%.
SMILES,MITF primary,FBW7 act,TEAD-YAP inh,GPR151 activ,MITF inh conf,AS interf ctr,others
CCOc1ccc(NC(=O)c2cnn3c2NC(c2ccc(OC)c(OC)c2)CC3C(F)(F)F)cc1 (centres undefined),-1,0,-7,1,·,·,
Cc1ccc2c(Cl)c(C(=O)NCc3ccncc3)sc2c1,70*,0,5,0,4,4,
Fc1ccc(-n2c(CCl)csc2=NCC2CCCO2)cc1 (centres undefined),12,0,3,0,·,·,
COc1cccc2cc(C(=O)N3CCN(c4ccc(C)c(C)c4)CC3)c(=O)oc12,-3,0,-35,4,·,·,
Fc1cccc(CN2CCN(CC3CC=CCC3)CC2)c1 (centres undefined),83*,0,-4,3,-1,-3,
CC1CCCC(C)N1C(=O)c1cc2n(n1)C(C(F)(F)F)CC(c1ccc(Cl)c(Cl)c1)N2 (centres undefined),59*,0,-3,-1,-10,-7,
Cc1ccc(OCCCCn2cncn2)c(I)c1,-19,0,-30,1,·,·,
CCOc1ccc(CN2CCN(Cc3ccc(OC)cc3)CC2)cc1,58*,0,4,3,20,16,
O=C(CN1CCCC1)NC(c1ccccc1)c1ccccc1,59*,0,-1,-1,8,13,
COCCCNCCOCCOc1c(C)cc(C)cc1C,38,0,6,0,·,·,
O=C(O)/C=C/c1cccc(-c2cnn3c(NCCc4ccccn4)ccnc23)c1,53*,0,3,0,3,15,
O=C(COC(=O)c1ccc(O)cc1)NC1CCCCC1,59*,0,11,0,-3,5,
COCC(=O)NCCNc1nc2c(c(=O)n(C)c(=O)n2C)n1Cc1cc(C)ccc1C,77*,0,6,0,1,9,
O=C1N[C@@H](COCc2ccccc2)C(=O)N2CCN(C(=O)NC3CCCCC3)C[C@H]12,72*,0,-1,2,68*,-4,AlphaScreen DR=>6.5
CC1=C(C(=O)OCCc2ccccc2)C(c2ccccc2F)C2=C(CC(c3cccs3)CC2=O)N1 (centres undefined),2,0,-9,-1,·,·,
C=CCc1cc(OC)ccc1OCCCCN1CCN(C)CC1,76*,0,-3,-1,-13,0,
Cc1cccc(NC(=O)Oc2ccc(C(C)(C)c3ccc(OC(=O)Nc4cccc(C)c4)cc3)cc2)c1,1,0,-2,0,·,·,
O=C(N/N=C/c1cc(O)ccc1Br)c1cccnc1,59*,-1,66*,1,88*,100*,
c1ccc(CNC2=NCCCCS2)cc1,4,0,16,0,·,·,
CCOC(=O)c1c(NC(=O)CSc2nnc(CNC(=O)c3cccc(F)c3)n2-c2cccc(Cl)c2)sc2c1CCC2,-13,0,4,1,·,·,
CC(C)N(C(=O)COC(=O)c1cc(-c2ccco2)nc2ccccc12)C(C)C,54*,0,-4,-1,45*,7,AlphaScreen DR=>6.8
COc1ccc(Br)cc1CN1CCN(Cc2cccn2C)CC1,67*,0,1,1,19,16,
Cc1ccc(OCCN2CCN(CC(O)Cn3c4ccccc4c4ccccc43)CC2)cc1 (centres undefined),74*,0,6,0,11,7,
CC(C)(C)c1nnc(NC(=O)c2ccc([N+](=O)[O-])cc2)s1,13,1,-2,0,·,·,
O=C(Nc1nc(-c2ccc(F)cc2)cs1)c1cc2cc(Br)cc(Br)c2oc1=O,100*,0,3,-1,2,-9,
SMILES,MITF primary,FBW7 act,TEAD-YAP inh,GPR151 activ,MITF inh conf,AS interf ctr,others
COc1ccc(OC)c(CN2CCC(N3CCCCC3)CC2)c1,52*,0,8,0,10,9,
O=[N+]([O-])c1ccc(S(=O)(=O)N2CCN(C3CCCC3)CC2)cc1,53*,0,3,0,-6,-4,
COc1cc(CN(C)CCN(C)C)cc(OC)c1,64*,0,-3,-1,1,-1,
CCc1ccccc1NC(=O)c1ccc(N(C)Cc2ccccc2)c([N+](=O)[O-])c1,1,0,-5,-1,·,·,
C=CCc1cccc(OC)c1OCCOCCn1ccnc1,54*,0,-7,0,-1,7,
FC(F)(F)c1ccccc1CN1CCN(Cc2ccc3ccccc3c2)CC1,83*,0,6,1,18,23,
COc1ccc(C(=O)NCC(=O)NCC(=O)OCc2ccccc2)cc1,54*,0,5,1,8,6,
CC(=O)Nc1ccc(Nc2nc(Nc3ccc(N4CCOCC4)cc3)nc3c2ncn3C(C)C)cc1,4,0,22,3,·,·,
CCCOc1ccccc1N1C(=O)C2ON(c3ccccc3)C(c3ccc(N(C)C)cc3)C2C1=O (centres undefined),14,0,2,0,·,·,
CC1CCCC(N2CCN(Cc3ccco3)CC2)C1 (centres undefined),74*,0,-6,0,-1,1,
O=c1c(-c2ccccc2)c(N2CCN(c3cccc(Cl)c3)CC2)c1=O,-10,0,1,0,·,·,
Cc1nc([N+](=O)[O-])cn1CC(=O)Nc1ccc(F)c(Cl)c1,53*,0,12,2,-6,-4,
Cc1ccc(OCCOCCN2CCOCC2)c(Br)c1,75*,0,-16,0,7,3,
CC(C)c1ccc2nc(SCC(=O)NCC3CCCO3)c(C#N)cc2c1 (centres undefined),66*,0,9,0,11,19,
O=C(C1CCCN(Cc2ccncc2)C1)N1CCc2ccccc2C1 (centres undefined),90*,0,6,0,-12,-16,
COc1ccc2nc3c(cc2c1)c(N)nn3C(=O)c1ccc([N+](=O)[O-])cc1Cl,-11,0,-9,-1,·,·,
COc1ccc(NC(=O)CSc2nnc(CNC(=O)c3ccc(Cl)cc3)n2C)cc1,4,0,5,0,·,·,
CN(CCc1ccccn1)Cc1ccc(F)cc1,78*,0,-4,-1,33*,17,AlphaScreen DR=>6.6
c1cn2cc(Cc3nnc4n3CCC4)nc2s1,80*,-1,14,0,13,27,
COc1ccc2nc(SCC(=O)Nc3ccccc3I)[nH]c2c1,-10,0,0,-1,·,·,
CC1CC(C)CN(C(=O)c2cccc3c2-c2ccccc2C3=O)C1 (centres undefined),66*,0,-9,-1,5,-4,
COc1cc(C2C(C(=O)OCC(C)C)=C(C)NC3=C2C(=O)CC(c2ccccc2)C3)cc(Br)c1O (centres undefined),0,0,9,-1,·,·,
CC(C)Cn1c(-c2ccc(N(C)C)cc2)nc2ccccc21,10,0,-10,0,·,·,
CCCCN(CC)C(=O)c1ccc([N+](=O)[O-])cc1,11,0,-1,-1,·,·,
COc1cccc(CN2CCN(Cc3ccc(OC)cc3OC)CC2)c1,81*,0,-1,-2,13,15,

# Source: PubChem BioAssay
